This passage reports inhibition results from PubChem BioAssay AID1259343 (VanderVen Lab, College of Veterinary Medicine, Cornell …, 2017).

Out of some 6,200 compounds screened, about 2,900 (47%) were called active. So high a share suggests a set chosen from earlier hits. The list shows a part of the results. Unmarked numbers belong to inactive results. Rule as the data show it: active = inhibition above about 50%; inactive = the rest.

The nature of this assay: Mycobacterium tuberculosis growth inhibition, primary screen (AID 1259343). The conditions noted are these: inhibition: at 10 µM, stronger effect = higher value; outcome: 10 uM.
For the molecule `CC1CN(c2ccc(C(=O)NC(c3ccccc3)c3ccc(Cl)cc3)cn2)CCN1` (centres undefined), the inhibition was 33.2%.

`O=C(NNC(=O)C1COc2ccccc2O1)c1cccc(C(F)(F)F)c1` (centres undefined): the inhibition was -52.4%.

With `c1ccc(Cc2nnc3sc(-c4ccco4)nn23)cc1`, the inhibition is 21.3%.

Take `CCOC(=O)N1CCN(C(=O)CCc2ccc(-c3ccc(OC)cc3)n2-c2ccc(SC)cc2)CC1`: the inhibition was 13.6%.

`COc1cccc(Oc2ccc(C(F)(F)F)cc2NC(C)=O)c1`: the inhibition is 82.6% (active).

On to `O=S(=O)(c1cccs1)n1nnc2ccccc21`, for which the inhibition is 52.1% (active).

Turning to `CC(C)=CCC1=C(O)c2ccccc2C(=O)C1=O`, the inhibition is 101% (active).

In the case of `CCc1c(C)sc2[nH]c(=S)n(C)c(=O)c12`, the inhibition was 24.5%.

With `O=C(CNc1ccc(Cl)cc1F)N1CCN(c2ccccc2)CC1`, the inhibition is 16.7%.

For `CC(Sc1n[nH]c(-c2cccs2)n1)c1ccc(F)cc1F` (centres undefined), the inhibition was 10.1%.

For `C=C(C)NC(=S)Nc1nccs1`, the inhibition is 7.83%.

Turning to `O=C(O)c1cc(-c2cccc(F)c2)n2nc(-c3ccccc3)cc2n1`, the inhibition is 34.3%.

On to `O=C(NCc1ccc(Cl)cc1)c1cncn1-c1ccc(-c2ccc(F)c(F)c2)cc1`, for which the inhibition was -2.19%.

For `CC(C)(C)OC(=O)Nc1ccc(Nc2cc(-c3ccc(F)c(F)c3)ncn2)cc1`, the inhibition was 16.4%.

For the molecule `CC1=NN(c2nc(C)cc(C)n2)C(=O)C1Cc1ccccc1Cl` (centres undefined), the inhibition is -7.67%.

On to `O=C(NCc1ccc(Cl)s1)c1ccc(Br)o1`, for which the inhibition is -14.3%.

In the case of `O=C(c1ccco1)N1CCCC2(CCCCC2)C1`, the inhibition was -18%.

As to `CN(CC(=O)Nc1ccc(Cl)cc1Cl)Cc1ccsc1`, the inhibition is 34.7%.

For `O=C1CC(Nc2ccc3c(c2)OCCCO3)C(=O)N1CCc1ccccc1F` (centres undefined), the inhibition was 53.9% (active).

`CS(=O)(=O)c1ccc(CCNc2ccc(Cl)c(C#N)n2)cc1`: the inhibition was 24.5%.

Turning to `CCCCOc1ccc(C(=O)Nc2cc(C)nn2-c2nc(C)c(C)c(=O)[nH]2)cc1`, the inhibition is 16.8%.

For the molecule `O=C(c1ccccc1C(F)(F)F)N1CCC(c2nc(-c3ccc(Cl)cc3F)no2)CC1`, the inhibition is 15.5%.

`CCC1CCCCN1C(=O)c1ccc(-c2cccc(Cl)c2)s1` (centres undefined): the inhibition was 81.8% (active).

For `CC(C)c1ccc(Oc2ccc3nnnn3n2)cc1`, the inhibition was 55.6% (active).

Consider `Clc1ccc(C2CN(Cc3cc(-c4cccnc4)no3)CCO2)cc1` (centres undefined), for which the inhibition was 6.33%.

For the molecule `O=C(Nc1ccc(Oc2ccccc2F)cc1)C1CCN(C(=O)C2CCCCO2)CC1` (centres undefined), the inhibition was 88.7% (active).

On to `CN(C(=O)CSc1nc2sc3c(c2c(=O)[nH]1)CCCC3)C1CCCCC1`, for which the inhibition was 93.2% (active).

As for `O=S(=O)(NC1CCc2cc(F)ccc21)c1ccc2c(c1)CCC2` (centres undefined), the inhibition is 10.6%.

Take `NC(=O)c1cc2c(cc1-c1cccc(C(F)(F)F)c1)OCO2`: the inhibition was 22.9%.

Consider `CN(C)C=Nc1nc(-c2ccccc2)c(-c2ccccc2)s1`, for which the inhibition was 15.9%.

Regarding `COc1cccc(CC2(CO)CCCN(C(=O)CCCc3ccc(Cl)cc3)C2)c1` (centres undefined), the inhibition was 20.4%.

In the case of `Clc1ccc(N=C2SCCN2C2CCCCC2)cc1`, the inhibition is 90.5% (active).

For `CC(C)(C)c1cc(C(=O)CCN2CCOCC2)cc(C(C)(C)C)c1O`, the inhibition was 102% (active).

As for `Cc1nc(-n2nc(-c3ccco3)cc2NC(=O)c2c(F)cccc2F)[nH]c(=O)c1C`, the inhibition was 99.8% (active).

Regarding `Fc1ccccc1COc1ccccc1CNc1nn[nH]n1`, the inhibition was 57.1% (active).

For the molecule `Fc1cccc(-n2[nH]nnc2=S)c1`, the inhibition was 90.8% (active).

As to `COc1ccccc1CCNc1nncc(-c2ccccc2)n1`, the inhibition entry is “inactive”.

For `CCN1CCc2c(sc(NC(=O)c3ccc(OC)cc3)c2-c2nc3ccccc3s2)C1`, the inhibition entry is “inactive”.

With `Cc1cc(C)c(C(O)c2ncc(-c3cccc4ccccc34)[nH]2)c(C)c1` (centres undefined), the inhibition was 78.9% (active).

As for `CC(=O)N(C)c1ccc(NC(C)c2ccc(F)c(F)c2)cc1` (centres undefined), the inhibition was 20%.

As to `O=C(Nc1cccc(-c2cccc(Cl)c2)c1)C1CCN(C(=O)C2CC=CCC2)CC1` (centres undefined), the inhibition is 81.6% (active).

Take `CC(C)(C)c1ccc(C2=NC(=Cc3ccc4c(c3)OCO4)C(=O)O2)cc1`: the inhibition is -19.9%.

Take `Clc1cccc(Cl)c1CSc1nnc(-c2ccc3c(c2)OCO3)o1`: the inhibition was 63.3% (active).

With `O=C(Nc1ccccc1N1CCCC1)c1cc(C2CC2)on1`, the inhibition was 36.3%.

As to `O=C(O)C1CCN(c2ncnc3cc(-c4ccc(F)cc4)sc23)CC1`, the inhibition is 14.5%.

With `CCc1ccc(-c2ccc(=O)n(Cc3ccccc3C)n2)cc1`, the inhibition was 14.8%.

For `CCOc1ccc(OCCCCOc2ccccc2[N+](=O)[O-])cc1`, the inhibition was 83.2% (active).

For `c1cc2c(cc1Oc1nc(CN3CCOCC3)nc3sc4c(c13)CCC4)CCC2`, the inhibition was 22.2%.

With `CN=c1scc(-c2ccccc2Br)n1N=Cc1cccc(O)c1`, the inhibition was 28.8%.

With `CCCCCOc1ccc(Nc2cc(-c3cccc(N)c3)ncn2)cc1`, the inhibition is 5.27%.

Regarding `CC1C/C(=C\c2cccnc2)C(=O)/C(=C/c2cccnc2)C1` (centres undefined), the inhibition is 63% (active).

As for `CCCC(C)c1nnc(NC(=O)c2cnc(-c3ccccn3)nc2)s1` (centres undefined), the inhibition was -2.11%.

With `Cc1nc(COC(=O)c2cc3ccccc3cc2O)oc1C`, the inhibition is 54.9% (active).

As for `Cc1cccc(-c2ccc(NC(=O)C3CCN(C(=O)c4cscn4)CC3)cc2)c1`, the inhibition was 93% (active).

Regarding `Clc1ccc(-c2cnnc(N3CCC(c4ccncc4)CC3)n2)cc1`, the inhibition was 21.9%.

On to `O=C(NNC(=O)c1cc(-c2ccccc2)no1)c1ccco1`, for which the inhibition is 96% (active).

On to `Cc1nc(-c2cccs2)cc([C@H]2CN3CC[C@H]2C[C@@H]3CNC(=O)Nc2cccc(C(F)(F)F)c2)n1`, for which the inhibition was 53.2% (active).

For the molecule `Cc1cccc(-c2nc3c(NCc4cccc(N(C)C)c4)nccc3[nH]2)c1`, the inhibition was 76.8% (active).

In the case of `Cc1ccc(NS(=O)(=O)c2ccc(Cl)cc2F)c(Cl)c1`, the inhibition is 73% (active).

Regarding `N#CC(Cc1ccccc1)NC(=O)/C=C/c1ccccc1Br` (centres undefined), the inhibition is 88.1% (active).

For the molecule `O=C(Nc1ccc2c(c1)CCC2)C1CCN(C(=O)OCC(F)(F)F)CC1`, the inhibition was 49.5%.

For `OC(CN1CCOCC1)Cn1c2ccc(Br)cc2c2cc(Br)ccc21` (centres undefined), the inhibition was 86.8% (active).

As to `O=C(O)c1ccc(F)c(COc2ccc(F)cc2)c1`, the inhibition is 18.4%.

Consider `CCOc1ccc(-n2ccnc(NCc3cccs3)c2=O)cc1`, for which the inhibition is 71.3% (active).

As to `Cn1nnc2c(Nc3ccc(Oc4ccccc4)cc3)ncnc21`, the inhibition is 53.9% (active).

On to `COc1ccc(C(=O)C2CCCN(Cc3nc(-c4ccc(F)cc4)cs3)C2)c(OC)c1` (centres undefined), for which the inhibition is 31.3%.

As for `CC(C)(C)c1cc(=O)n2[nH]cc(-c3ccc(Cl)cc3)c2n1`, the inhibition is 32.1%.

As for `COc1ccc(OC)c2c1CN(C1CCCc3ccccc31)CC2O` (centres undefined), the inhibition was 95.8% (active).

As for `Cc1cc(Cl)ccc1OC(C)c1nnc(SCCC2CCCCC2)o1` (centres undefined), the inhibition is 10.5%.

For the molecule `O=S(=O)(c1ccc(F)cc1)N1CCN(c2ccnc3cc(Cl)ccc23)CC1`, the inhibition was 3.02%.

Consider `COc1cccc(OCCN2CCN(c3ncnc4sc5c(c34)CCCC5)CC2)c1`, for which the inhibition was 36.6%.

`CCC(C)[C@H]1O[C@]2(CC[C@@H]1C)C[C@@H]1C[C@@H](C/C=C(\C)[C@@H](OC3C[C@H](OC)C(O[C@H]4C[C@H](OC)[C@@H](O)[C@H](C)O4)[C@H](C)O3)[C@@H](C)/C=C/C=C3\CO[C@@H]4[C@H](O)C(C)=C[C@@H](C(=O)O1)[C@]34O)O2` (some centres undefined): the inhibition was 67.3% (active).

Regarding `COc1cccc(NC(=O)N2CCC(Cc3ccc(F)cc3)CC2)c1`, the inhibition was 47.7%.

As to `CC1CCc2c(sc(NC(=O)CN3CCOC(C)C3)c2C#N)C1` (centres undefined), the inhibition was 30.6%.

For `Cc1nc2cc(NC(=O)C(C)Oc3ccc(Cl)cc3)ccc2o1` (centres undefined), the inhibition is -4.42%.

As to `Oc1ccc(-c2nc3cc(Cl)ccc3s2)cc1`, the inhibition is 36.2%.

As to `CC1CCN(C(=S)NC2CC3CCC2C3)CC1` (centres undefined), the inhibition was 67.5% (active).

For `CC(C)c1nccc(-c2nccn2CC2(O)CCN(C)CC2)n1`, the inhibition is -4.81%.

Take `CS(=O)(=O)c1nc(-c2cccs2)cc(C(F)(F)F)n1`: the inhibition is 101% (active).

As to `Cc1[nH]n2c(=O)cc(C(C)(C)C)nc2c1-c1ccc(Cl)cc1`, the inhibition is 101% (active).

Regarding `Cc1cc(N)n(-c2nc3c(cnn3-c3ccccc3)c(=O)[nH]2)n1`, the inhibition was 5.14%.

Take `COc1ccc(C=C2SC(=S)NC2=O)cc1F`: the inhibition is 86.7% (active).

On to `CC1CCC(NC(=O)COc2ccccc2Br)CC1` (centres undefined), for which the inhibition is 42.5%.

As to `COc1cc(NC(=O)C2(c3ccccc3)CC2)c(OC)cc1Cl`, the inhibition was 16.5%.

As for `CC(C)CCC(=O)C(C#N)c1nnc(-c2ccccc2)n1C` (centres undefined), the inhibition was 85.2% (active).

Regarding `Cc1cc(=O)[nH]c(-n2nc(C)cc2NC(=O)c2ccccc2C)n1`, the inhibition was 101% (active).

Regarding `O=C(C1CCC1)N1CCC(Cc2ccc(C(F)(F)F)cc2)CC1`, the inhibition is 83.6% (active).

Turning to `C=CCNC(=S)NN=Cc1ccc2c(c1)OCCO2`, the inhibition was 23.3%.

`Cc1cc(C)cc(NC(=O)c2ncn(-c3ccccc3C)n2)c1`: the inhibition is 77.4% (active).

As for `O=C1N(c2ccc3c(c2)OCO3)C(c2ccc3c(c2)OCO3)C1(F)F` (centres undefined), the inhibition is 102% (active).

Regarding `O=C(Nc1ccc(-c2ccccc2)cc1)C1CC=CCC1C(=O)N1CCc2c([nH]c3ccccc23)C1` (centres undefined), the inhibition was 91% (active).

`Cc1ccc(-c2csc(NC(=O)c3c(C)noc3C)n2)s1`: the inhibition was 24.1%.

For the molecule `COCCCNC(=O)c1nn(-c2ccc(F)cc2)c2ncccc12`, the inhibition is 42.3%.

In the case of `Cc1cc(=O)[nH]c(-n2nc(C)cc2NC(=O)c2ccc(-c3ccccc3)cc2)n1`, the inhibition was 100% (active).

`CCc1ccc(NCC(=O)Nc2ccc(I)cc2C)cc1`: the inhibition was 53.6% (active).

As to `CCCSc1ncccc1C(=O)Nc1ccc(-c2ccccc2)cc1`, the inhibition is 89.9% (active).

As to `CN(C)c1ccc(/C=C/C(=O)N(C)C2C3CC4CC(C3)CC2C4)cc1` (centres undefined), the inhibition was 8.71%.

`CSc1ncc(CNCCc2cccc(Cl)c2)c(N2CCCC(C)C2)n1` (centres undefined): the inhibition is 18%.

For the molecule `COc1cccc(-n2nnc3c(SCc4cccnc4)ncnc32)c1`, the inhibition was 74.8% (active).

`O=C(Cc1ccc(C(F)(F)F)cc1)Nc1ncccc1O`: the inhibition was 82.2% (active).

In the case of `CC(C)OC(=O)c1ccc(COc2ccc(C(C)(C)C)cc2)o1`, the inhibition was 75.8% (active).

With `CN1CCN(c2ccc3nc(-c4c(N)c5c(F)cccc5[nH]c4=O)[nH]c3c2)CC1`, the inhibition is 30.7%.

As for `Cc1cccc(CNC(=O)c2ccc(-c3ccc(Oc4ccccc4)cc3)s2)c1`, the inhibition is 82.4% (active).

Consider `CCN(CC1COc2ccccc2O1)C(=O)NCc1sccc1C` (centres undefined), for which the inhibition is -23.5%.

What is called inhibition is the drop in the measured response relative to a control, in per cent.
